# Results reported in PubChem BioAssay AID488969 (Vanderbilt High Throughput Screening Facility, 2010).
# In all, about 110,000 compounds were measured (“z-score”: median about -0.1, highest 2% from about 2 on). Only a selection was taken, and the highest values are over-represented in it overall. Calls of active or inactive are those of the source.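 Rule for the calls: active = z-score in the third read window above 3 or below -3; inactive = the rest.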
# Target: Metabotropic glutamate receptor 8 (Rattus norvegicus) (UniProt P70579)
# Sequence (P70579 whole entry, looked up): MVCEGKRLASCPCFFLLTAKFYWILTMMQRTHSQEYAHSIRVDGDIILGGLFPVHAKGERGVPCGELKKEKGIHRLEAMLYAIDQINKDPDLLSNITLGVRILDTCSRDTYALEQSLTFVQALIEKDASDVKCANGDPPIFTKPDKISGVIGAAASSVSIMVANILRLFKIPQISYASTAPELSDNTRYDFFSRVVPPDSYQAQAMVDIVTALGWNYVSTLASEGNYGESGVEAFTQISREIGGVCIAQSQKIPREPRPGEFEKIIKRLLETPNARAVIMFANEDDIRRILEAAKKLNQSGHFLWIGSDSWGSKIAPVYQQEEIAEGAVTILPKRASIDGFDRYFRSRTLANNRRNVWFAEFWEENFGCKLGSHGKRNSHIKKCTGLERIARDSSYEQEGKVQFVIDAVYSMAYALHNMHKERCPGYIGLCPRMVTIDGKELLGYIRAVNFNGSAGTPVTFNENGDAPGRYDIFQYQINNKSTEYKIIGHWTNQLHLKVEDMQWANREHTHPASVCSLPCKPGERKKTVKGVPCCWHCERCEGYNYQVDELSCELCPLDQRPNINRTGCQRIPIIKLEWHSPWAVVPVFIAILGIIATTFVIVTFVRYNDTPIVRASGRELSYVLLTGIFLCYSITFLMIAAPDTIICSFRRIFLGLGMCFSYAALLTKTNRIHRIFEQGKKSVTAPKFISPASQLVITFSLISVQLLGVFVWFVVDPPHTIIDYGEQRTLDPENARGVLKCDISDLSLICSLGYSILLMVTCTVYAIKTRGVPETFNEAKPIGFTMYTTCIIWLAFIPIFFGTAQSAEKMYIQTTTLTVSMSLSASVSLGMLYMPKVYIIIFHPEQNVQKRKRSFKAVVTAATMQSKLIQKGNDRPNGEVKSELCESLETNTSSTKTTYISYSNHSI
# Experiment: mGluR8 Gi/Go-coupled signaling modulation – cell-based, rat, thallium flux, HTS, primary screen (AID 488969)
# Conditions: HEK293 rat mGluR8, GIRK (G protein-gated inwardly rectifying potassium channel) thallium flux, FluoZin2; at 10 µM; stronger effect = higher value; submaximal glutamate (EC20) added with thallium
row,Compound,z-score
1,O=C(/C=C/c1ccc2c(c1)OCCCO2)c1ccc2ccccc2c1O,0.573
2,O=C(NC(=S)Nc1ncc(Br)cc1Br)c1cncc(Br)c1,0.278
3,CCCCOC(=O)c1ccc(NC(=O)c2cnc3n(c2=O)CCS3)cc1,0.203
4,O=C(c1cccc(-n2cnnn2)c1)N1CCOCC1,-0.145
5,COc1ccc(/C=C2\N=C(SC)SC2=O)cc1OC,-0.325
6,Cc1ccc2c(CC(=O)OC(C)C(=O)NCc3ccc4c(c3)OCO4)coc2c1 (stereo not given),2.05
7,C=CCn1c(SCC(=O)Nc2sccc2C(N)=O)nc2ccc(Cl)cc2c1=O,5.23 (active)
8,CCN(CC)CCC(=O)Nc1ccc2c(c1)N(C(=O)CN(CC)CC)c1ccccc1CC2,-0.214
9,CC1CCN(CCCNC(=O)c2ccc3c(=O)n(CCc4ccccc4)c(=O)[nH]c3c2)CC1,4.09 (active)
10,COc1ccc(/C=C/C(=O)NC(=S)NN2CCCCC2c2cccnc2)cc1 (stereo not given),0.454
11,Cc1ccccc1-c1n[nH]c(=S)o1,0.676
12,C/C(CC1CC2=C(CC1(C)C)C(C)(C)CCC2)=N\NC(N)=S (stereo not given),0.599
13,CN1CCN(S(=O)(=O)c2cccc(S(=O)(=O)c3ccc(Cl)cc3)c2)CC1,0.2
14,O=C(Nc1cccc(F)c1)c1ccccc1-c1ccccc1,-0.369
15,Cc1nc2ccccc2cc1C(=O)N/N=C/c1ccco1,0.211
16,Cn1ncc(C#N)c1NC(=O)c1cc(-c2ccccc2Cl)on1,0.559
17,Cc1cccc(OCC(=O)Nc2ccccc2N2CCCCC2)c1,0.378
18,S=C(Nc1ccccc1)c1nc2ccccc2s1,2.64
19,CCCC(=O)NC(c1cccs1)c1cc([N+](=O)[O-])c2cccnc2c1O (stereo not given),2.37
20,CCOc1ccc(NC(=O)c2ccco2)cc1,-0.0362
21,CS(=O)(=O)Nc1ccc(C(=O)NCCC2=CCCCC2)cc1,1.28
22,C=C(C)CNC(=S)N/N=C(\C)c1ccc(Cl)s1,2.26
23,CCOc1cccc(C(=O)Nc2cccc(-c3nnc(-c4ccc(C)cc4)o3)c2)c1,0.689
24,O=C(COc1ccccc1Cl)Nc1nc(-c2cccs2)cs1,0.4
25,S=C(NCCN1CCOCC1)N/N=C/c1ccccc1,0.728

row,Compound,z-score
1,COc1ccc(Cn2nnnc2C(c2ccc(F)cc2)N2CCN(C3CCCC3)CC2)cc1 (stereo not given),3.92 (active)
2,Cn1c(N2CCN(C(=O)NC34CC5CC(CC(C5)C3)C4)CC2)nc2ccccc21,-0.317
3,CCCN1C/C(=C/c2ccc3c(c2)OCO3)C(=O)/C(=C/c2ccc3c(c2)OCO3)C1,-0.565
4,CCCC(=O)NC(Nc1cccc(C(F)(F)F)c1)C(Cl)(Cl)Cl (stereo not given),-0.917
5,CCOC(=O)c1c(N)sc2c(OCC)c(Br)ccc12,0.151
6,CCNC(=S)NNC(=O)c1cccn(Cc2ccc(Cl)cc2Cl)c1=O,-0.0504
7,COc1ccc(CCC(=O)NCc2cnn(C)c2)cc1,3.37 (active)
8,CCn1nnc(-c2ccccc2NC(=O)c2cc(OC)cc(OC)c2)n1,-0.139
9,O=C(Nc1ccc(S(=O)(=O)Nc2ncccn2)cc1)c1ccc(Br)s1,0.347
10,CCCOc1ccc(/C=N/NC(=O)C(=O)Nc2ccccn2)cc1,3.92 (active)
11,Cc1nnc(SCC(=O)Nc2ccc3c(c2)OCCO3)s1,0.669
12,COc1cc(/C=C/C(=O)OCC(=O)Nc2ccc(C)c(S(=O)(=O)N3CCCCC3)c2)ccc1O,-0.427
13,COc1cc(NC(=O)C2CCCCC2)c2ncccc2c1,-0.248
14,CCn1c(SCc2nc3sc(C(=O)O)c(C)c3c(=O)[nH]2)nc2ccccc21,-0.449
15,Cc1ccc(CSc2ccc(-c3ccco3)nn2)cc1,0.361
16,O=C(c1ccco1)N1CCN(C(=O)C2CCN(S(=O)(=O)c3cccc4nsnc34)CC2)CC1,0.0379
17,O=C(Nc1ccc2c(c1)OCO2)N1CCN(c2ccccc2Cl)CC1,-0.291
18,Cc1ccc(C)c(Oc2ncnc(N)c2[N+](=O)[O-])c1,0.623
19,CCCC(=O)NCc1ccc2c(c1)cc(C)n2C,-0.371
20,Cc1ccc2c(c1)NC(=O)CC(c1ccccc1)=N2,8.23 (active)
21,O=C(c1ccc(Br)o1)N1CCN(Cc2ccc3c(c2)OCO3)CC1,-1.48
22,Cc1cc2cc(CN(CCN3CCOCC3)C(=O)Nc3ccccc3F)c(=O)[nH]c2cc1C,-0.536
23,COc1cc(C)nc(N(Cc2ccccc2)S(=O)(=O)c2ccccc2)n1,2.43
24,CC1CCCN(Cc2cccc(Oc3ccccc3)c2)C1 (stereo not given),6.29 (active)
25,O=C(CSc1ccccc1)Nc1ccc(N2CCOCC2)cc1,0.00596

row,Compound,z-score
1,CCn1c(-c2csc3c2CCCC3)n[nH]c1=S,-0.181
2,Cc1nn(C)cc1CNC(=O)Nc1ccc(Cl)c(Cl)c1,2.06
3,CC(C)NC(=O)c1nc2ccccc2s1,3.05 (active)
4,Cc1cc(C)c2[nH]c(=O)c(=O)[nH]c2c1,-0.178
5,CNC(=O)CCCc1nc(-c2ccccc2Cl)no1,0.0193
6,COc1ccc([N+](=O)[O-])cc1NC(=O)C(C)Sc1ccc(C)cc1 (stereo not given),-0.545
7,CC(=O)N1N=C(c2ccco2)CC1c1ccc(C)cc1 (stereo not given),0.0902
8,COc1ccc(CC(=O)O/N=C(\N)Cc2cccc3ccccc23)cc1OC,-0.317
9,Nc1nc2n(n1)C(c1ccco1)CC(c1ccc(F)cc1)N2 (stereo not given),0.268
10,CCOc1ccc(C(=O)NCCc2ccccc2)cc1,0.0133
11,CNC(=S)N/N=C(\C)c1ccc(-n2ccnc2)cc1,-0.579
12,COCCn1c(SCc2nc3sc(C(=O)OC)c(C)c3c(=O)[nH]2)nc2ccccc21,0.877
13,CC(C)(C)NC(=O)CN1CCC(O)(c2ccccc2)CC1,-0.263
14,CC(=O)Nc1ccc(Oc2cnccn2)cc1,-0.0949
15,CC(C)(C)c1ccc(NC(=O)COC(=O)c2ccc([N+](=O)[O-])s2)cc1,2.01
16,CS(=O)(=O)N(CCc1ccccc1)CC(=O)NCc1cccnc1,0.68
17,O=C(NC1CCCCC1)c1sc(N2CCOCC2)nc1-c1ccccc1,0.0133
18,Cc1cc(C)n(-c2nc3ccccc3nc2Nc2ccc(CC(=O)O)cc2)n1,1.13
19,CC(C/C=N/NC(=O)COc1cc(Cl)ccc1Cl)c1ccccc1 (stereo not given),-0.0205
20,COc1cc(C)c(-c2cc(C(=O)O)c(C)o2)cc1C(C)C,-0.106
21,CN1CCN(CC(=O)Nc2ccc(Oc3ccccc3)cc2)CC1,1.4
22,O=C(Nc1cccc2ccccc12)N1CCN(c2ccccc2)CC1,-0.177
23,Cc1nn(Cc2c(F)c(F)c(F)c(F)c2F)c(C)c1NC(=O)c1ccc(COc2ccccc2Cl)o1,-0.506
24,COc1cc(NC(=O)c2ccccc2)c(OC)cc1NC(=O)CN1CCCCC1,-0.781
25,CN1CCC(OC(=O)COc2ccc(C(C)(C)C)cc2)CC1,0.712
